Bioassay records: PubChem BioAssay, National Center for Advancing Translational Sciences (NCATS)
Pf growth 96h – Primary qHTS for delayed death inhibitors of the malarial parasite plastid, 96 hour incubation; P. falciparum luciferase reporter growth, 96 h; Potency, µM (top dose mostly 28.7 µM), for the others: top-dose activity change, negative = inhibition, hits mostly inhibitors; 6.9% of 320,000 active; also: potency is read from the fitted curve at half-maximal effect; % is scaled to controls: 0 for no effect and ±100 for the full control effect
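96 h incubation, 37 C, 5% CO2, of luciferase-reporter P. falciparum-infected RBCs (2% hematocrit, 0.05% parasitemia final) with test compounds; endpoint luminescence.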
Shiga toxin inh – A qHTS for Small Molecule Inhibitors of Shiga Toxin; 9.2% of 290,000 active; inhibition, % at 38.7 µM; Vero cells, Shiga toxin protein synthesis inhibition reporter; in the data active = inhibition mostly above about 28%, no sharp cut-off; inactive = mostly below about 43%; also: 0% is about no effect
CHX counter – Cycloheximide Counterscreen for Small Molecule Inhibitors of Shiga Toxin; cell reporter, cycloheximide protein synthesis inhibition counterscreen; max response, %; 12% of 300,000 active; AID 2314, 2010; in the data active = max response mostly above about 13%, no sharp cut-off; inactive = mostly below about 14%; also: read at 38.3 µM for the half of the compounds with a filed dose; 0% is about no effect
HCV inh – qHTS Assay for Inhibitors of Hepatitis C Virus (HCV); Huh7.5.1 HCVcc-Cre infection, luciferase reporter, 44 h; Potency, µM (series often up to 41.8 µM), inactives show at the highest dose activity change, negative = inhibition, most hits filed as inhibitors; 3.4% of 340,000 active; AID 651820, 2012; also: potency is read from the fitted curve at half-maximal effect; % is scaled to controls: 0 for no effect and ±100 for the full control effect
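Infectious HCV cell culture screen: compound-treated cells (1,000/well, pre-plated 4 h) are infected with HCVcc-Cre at roughly 0.5 moi and grown 44 h. Infection is quantified by luciferase signal after 15 min substrate incubation at room temperature.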
Pf growth 48h – Primary qHTS for delayed death inhibitors of the malarial parasite plastid, 48 hour incubation; P. falciparum luciferase growth in erythrocytes, 48 h; Potency, µM (series often up to 28.7 µM), inactives show at the highest dose activity change, negative = inhibition, usual class: inhibitors; 5.9% of 310,000 active; AID 504832, 2011; also: potency is read from the fitted curve at half-maximal effect; % is scaled to controls: 0 for no effect and ±100 for the full control effect
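In quantitative HTS format, infected erythrocytes bearing luciferase-reporter parasites were treated for a single generation at 37 C. Luminescence after adding detection reagent served as the growth measure.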
HCMV inh – qHTS Assay for inhibitors of the human cytomegalovirus (HCMV). activity change, negative = inhibition, % at 57.5 µM. 4.5% of 410,000 active. AID 1259415, 2018. HFF cells, HCMV-luciferase reporter, 72 h; stronger effect = lower value; in the data active = activity change below about -60%; inconclusive = no clear call, values can overlap the other calls; inactive = above about -39%; also: % is scaled to controls: 0 for no effect and ±100 for the full control effect
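Two-dose cell screen: HFF monolayers treated with compounds and infected with luciferase-expressing HCMV at 1 PFU/cell, 72 h at 37C, then lysed for luciferase measurement.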
* = called active by the depositor; ? = inconclusive; nt = not tested or not shown; [ ] = remark or other dose. The list is not random: actives were taken first. Their share in the collection is about 21%. Unless noted, calls follow the shape of the dose curve; as a rule, active = well fitted inhibition curve with a large enough effect; inconclusive = small, poorly fitted or top-dose-only effect, or another doubt; inactive = no such curve, though single readings can be large or run the other way.

SMILES	Pf growth 96h	Shiga toxin inh	CHX counter	HCV inh	Pf growth 48h	HCMV inh
COc1cc(/C=N/Nc2cccc(C)c2)ccc1OC(=O)c1ccco1	12%	20	39*	1%	-11%	24
CC1CCCN(CCCNC(=O)c2ccc3c(c2)N(Cc2cccc(Cl)c2)C(=O)c2ccccc2S3(=O)=O)C1 (stereo not given)	nt	nt	nt	nt	nt	-25
O=C(COc1ccccc1Cl)Nc1ccc(S(=O)(=O)Nc2ccccn2)cc1	25%	-4	-2	-2%	3%	?
COc1ccc(-c2nc(Cn3c(SCc4cccc(F)c4)nc4ccncc43)c(C)o2)cc1OC	-13%	8	12*	-1%	12µM*	28
COC(=O)C1=C(c2ccc(-c3ccccc3)c(F)c2)C[C@@H]2CC[C@H]1N2C(=O)NCCCOC(C)C	?	nt	nt	?	?	-8
Cn1cccc1C(=O)OCC(=O)N1CCc2ccccc2C1	nt	nt	nt	nt	nt	-61*
O=C(Nc1cnn(C23CC4CC(CC(C4)C2)C3)c1)c1cnn2cccnc12	16%	90*	64*	10%	82%	107
O=C(NCCCN1CCOCC1)c1cccc(S(=O)(=O)N2CCc3ccccc3C2)c1	-15%	-9	0	-8%	-24%	71
COCCn1nnnc1C(c1ccc(OC)cc1OC)N1CCN(c2ccccc2)CC1 (stereo not given)	?	-15	-1	9%	0%	83
COc1ccc(CC(=O)N(Cc2nc(-c3ccc(C)cc3)no2)C(C)C)cc1	nt	nt	nt	nt	nt	-22
Cc1ccc(C2CC(=O)N3CN(c4ccc(Br)cc4)CSC3=C2C#N)o1 (stereo not given)	4.7µM*	24	5	11%	nt	67
Cc1cnc(NC(=O)CSc2nnc(COc3ccccc3)o2)s1	17%	30	1	14%	9%	7
CCOC(=O)c1cnc(SCC(=O)c2ccc(Cl)cc2)nc1N	-27%	-4	9	4%	nt	47
COc1ccc(CCNC(=O)c2n[nH]c3ccccc23)cc1	-2%	45*	47*	-22%	-16%	-2
COCCCNC(=S)N1CCN(Cc2ccc3c(c2)OCO3)CC1	6%	12	-2	10%	11%	-103*
CC(C)c1cc(C(F)(F)F)n2nc(C(=O)Nc3ccc4c(c3)OCO4)cc2n1	10%[5.75 µM]	19	21	13µM*	12%	87
COc1cccc(/C=N/Nc2cc(N3CCOCC3)ncn2)c1O	135%	27	6	?	0.93µM*	-99*
O=C(c1ccc(Cl)cc1)C1CCCN(Cc2cccc3ncccc23)C1 (stereo not given)	?	-8	2	7.9µM*	?	0
C=CCc1ccc(OCc2ccc(C(=O)OC)o2)c(OC)c1	54%	87*	63*	-7%	nt	41
Cc1ccc(-c2nnn(CC(=O)N(CC(=O)NC3CCCC3)c3ccccc3F)n2)o1	-8%	3	-5	0%	-4%	17
CCC(NC(=O)CNC(=O)c1ccc2c(c1)OCO2)c1ccc(Br)cc1 (stereo not given)	20%	nt	nt	?	?	-29
CCn1c(SCC(=O)Nc2cc(C)on2)nc2sc(C)c(C)c2c1=O	12µM*	-17	-4	-11%	11%	?
CCOCCc1c(O)nc(SCC)[nH]c1=O	?	20	-3	15%	?	0
COc1ccc(Nc2nc(C)c(C(C)=O)s2)cc1	nt	nt	nt	nt	nt	17
CCNc1nc(NC(C)CC)nc(ON=C(C)C)n1 (stereo not given)	13µM*	19	-1	0%	1.5µM*	?
SMILES	Pf growth 96h	Shiga toxin inh	CHX counter	HCV inh	Pf growth 48h	HCMV inh
Cc1nc(Nc2ccccc2Cl)sc1C(=O)Nc1ccccc1	15%	22	19*	?	-12%	-16
COc1ccc(C(CCNC(C)c2ccccc2)c2ccc(F)cc2)cc1 (stereo not given)	?	-19	-8	?	?	?
CC1=C(C(=O)OCc2ccccc2)C(c2ccsc2)NC(=O)N1C (stereo not given)	0%	-5	-4	-2%	-2%	-39
CN(C)c1nc(N)nc(CSc2nc3cc(Cl)ccc3o2)n1	nt	-2	13	-5%	57%	-12
CCOC(=O)c1c(C)c(C(=O)NCCc2ccc(OC)cc2)c(C)n1CC	nt	nt	nt	nt	nt	-15
CCc1ccc(CNC(=O)c2ccc(NC(=O)C3=CSCCO3)cc2)cc1	?	21*	33*	2%	2%	-31
O=C(NC1=NCCS1)NC12CC3CC(CC(C3)C1)C2	1.2µM*	1	-3	17%	0%	12
Cc1ccc2oc(-c3cccc(NC(=O)c4sc5c([N+](=O)[O-])cccc5c4Cl)c3)nc2c1	nt	nt	nt	nt	nt	24
COc1ccc(NC(=O)c2ccc(S(=O)(=O)N3CCCCCC3)cc2)c(OC)c1	13µM*	-8	-2	?	74%	17
COc1ccc(C(=O)O)cc1S(=O)(=O)N1CCCc2ccccc21	0%	10	-3	15%	-1%	54
COc1ccc(C2CC(C(F)(F)F)n3nc(C(=O)NCc4cn(C)nc4C)c(Cl)c3N2)cc1 (stereo not given)	?	-24	-4	?	-10%	-72*
O=c1c2cc(Br)ccc2nc(-c2ccc(Cl)cc2)n1O	0%	-2	1	-4%	0%	?
COc1ccc(C(=O)C2CCCN(Cc3ccon3)C2)cc1OC (stereo not given)	?	47	57*	10%	1%	62
O=C(Nc1ccc2oc(=O)ccc2c1)c1cc2ccccc2o1	?	54*	35*	?	155%	65
CCN1C(=O)c2ccccc2S(=O)c2ccc(C(=O)N3CCOCC3)cc21 (stereo not given)	-6%	12	1	19%	-5%	0
O=C(/C=C/c1ccccc1)NC1CC2CCCC(C1)N2Cc1ccccc1 (stereo not given)	2.3µM*	-8	-2	nt	?	nt
O=S(=O)(c1ccc(-c2csc(Nc3ccc(F)cc3)n2)cc1)N1CCCC1	163%	2	-4	?	17%	-10
COc1cc(C2c3c(-c4ccccc4O)n[nH]c3C(=O)N2Cc2ccco2)ccc1OCC(C)C (stereo not given)	nt	nt	nt	nt	nt	0
COc1ccccc1NC(=O)CN1CCN(CC(=O)Nc2ccc(OCc3ccccc3)cc2)CC1	-18%	18	20*	6%	?	?
O=[N+]([O-])c1c(NCCCO)cc(N2CCCCCC2)c2nonc12	4%	-8	-2	-4%	-35%[0.00184 µM]	-23
